Laboratory results as given in the supplement of paper PMC9337992.
± gives the standard deviation of the averaged measurements.

Test system: MDAMB468
Experiment: cell proliferation (confluence) relative to DMSO control; higher = less growth inhibition
Settings: 5 uM; 6 d
Protocol: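 Epigenetic chemical probe screen: 15 TNBC cell lines, 500 cells per well in 384-well plates, treated with 5 uM of each of 36 SGC probes for 6 d. Confluency was imaged by IncuCyte ZOOM and normalised to DMSO control wells. Four replicate wells per compound.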

SMILES | cell proliferation
COc1ccc(CCc2nc3cc(-c4c(C)noc4C)ccc3n2C[C@H](C)N2CCOCC2)cc1Cl | 32.8 ± 4%
O=C([C@@H](Cc1cccc(C(F)(F)F)c1)NS(=O)(=O)c1cc(F)c2c(c1)CCNC2)N1CCCC1 | 50.5 ± 25%
CC(C)Oc1ccc(-c2c[nH]cc2CN(C)CCO)cc1 | 37 ± 7.3%
Cc1nnc2c3ccccc3c(N[C@@H](C)[C@H](c3ccccc3)N(C)C)nn12 [L-moses] | 41 ± 3.8%
COc1c(C)cc(NC(=O)c2nn(Cc3ccc(F)cc3)c3c2CN(C(=O)c2ccc[nH]2)C[C@]3(C)C(N)=O)cc1C | 35.5 ± 4.7%
CCOC(=O)CCNc1cc(N2CCc3ccccc3CC2)nc(-c2ccccn2)n1 | 9.55 ± 1.9%
CC(C)N(CCCNC(=O)Nc1ccc(C(C)(C)C)cc1)C[C@H]1O[C@@H](n2cc(Br)c3c(N)ncnc32)[C@H](O)[C@@H]1O | 54.2 ± 14%
COc1cc2c(cc1OCCCN1CCCC1)N=C(N)C21CCC1 | 71.6 ± 11%
CCC(=O)N1CCOc2c(cc(-c3ccc(OC)c(OC)c3)cc2OC[C@H]2CCCN(C)C2)C1 | 37.1 ± 9%
COc1cc2c(NC3CCN(C(C)C)CC3)nc(C3CCCCC3)nc2cc1OCCCN1CCCC1 | 67.2 ± 8%
O=C(NC[C@H](O)CN1CCc2ccccc2C1)c1ccnc(NC2CCC2)c1 | 32 ± 1.8%
O=C(NCC(=O)N1CCCC1)Nc1ccc2cnccc2c1 | 40.6 ± 15%
O=C(c1ccc(C(=O)N2CCC(N3CCCC3)CC2)c(Nc2ccccc2)c1)N1CCC(N2CCCC2)CC1 | 74.9 ± 8.6%
CC[C@H](C)n1cc(C)c2c(C(=O)NCc3c(C)cc(C)[nH]c3=O)cc(-c3ccc(N4CCNCC4)nc3)cc21 | 15.4 ± 9%
COc1ccccc1S(=O)(=O)Nc1ccc2c(c1)CN(C)C(=O)N2 | 23.2 ± 2.7%
CCN(C(=O)CO)[C@H]1CN(/C(=N\C#N)Nc2cccc(OC(F)F)c2)N=C1c1ccc(Cl)c(Cl)c1 | 55.2 ± 6%

SMILES | cell proliferation
Cn1cc(CCn2cnc(-c3cnn(C)c3)c2-c2ccc(C#N)cc2)cn1 | 55.5 ± 13%
CN(C)[C@H]1CN(C2CCc3cccc(F)c32)C[C@@H]1c1ccc(N2CCN(S(C)(=O)=O)CC2)cc1 (some centres not stated) | 62.7 ± 4.4%
Clc1cc2c(NC3CCCC3)nnc(-c3ccncc3)c2cc1Cl | 56.9 ± 7.9%
CCCOc1ccn2c(C(C)=O)cc(-c3ccccc3S(C)(=O)=O)c2c1 | 66 ± 5.1%
CC(C)Oc1ccc(-c2c[nH]cc2CN(C)CCN)cc1 | 19.3 ± 5.7%
CCn1cc(-c2cccc(C(F)(F)F)c2)c2sc(C(=N)NC3CCS(=O)(=O)CC3)cc2c1=O | 29.1 ± 4.8%
CCCc1cc(C)n(C)c(=O)c1CN(C)C(=O)c1cc(-c2ccc(N3CCN(C(C)C)CC3)nc2)cc2c1cnn2C(C)C | 70.4 ± 6.3%
COc1ccccc1C(=O)Nc1cc2c(cc1N1CCCC1)n(C)c(=O)n2C | 39.3 ± 3.8%
O=C(/C=C/N1C[C@H]2C[C@@H]1CN2c1ccccn1)c1ccccc1O | 75.6 ± 6.1%
COc1cc(-c2cn(C)c(=O)c3cnccc23)c(OC)cc1CN(C)C | 53.6 ± 13%
CNCCN1CCC(OCc2ccccc2)CC1 | 37.4 ± 6.8%
CCCc1cc(C)[nH]c(=O)c1CNC(=O)c1cc(-c2ccc(N3CCN(C(C)C)CC3)nc2)cc2c1cnn2C(C)C | 13.3 ± 14%
COc1cc(C#N)ccc1S(=O)(=O)Nc1ccc2c(c1)cc(C)c(=O)n2C | 40.4 ± 6.3%
Cc1cc(=O)n(C)c2cc(N3C(=O)CC[C@H](NS(=O)(=O)CC(C)C)[C@H]3c3ccc(Cl)cc3)ccc12 | 59.3 ± 2.4%
CCCc1cc(C)[nH]c(=O)c1CNC(=O)c1cc(-c2ccnc(N3CCN(C)CC3)c2)cc2c1cnn2C(C)C | 67.7 ± 12%
CCOC(=O)CCNc1cc(N2CCc3ccccc3CC2)nc(-c2cccnc2)n1 | 71.9 ± 10%
